Reference: PubChem BioAssay (Tox21)
Inconclusive results are not listed. Activity calls are given as the source filed them. Calls follow the shape of the full dose curve.

Test: qHTS assay to identify small molecule agonists or antagonists of the thyroid stimulating hormone receptor (TSHR) signaling pathway - wild type cell line counter screen (AID 1259384)
Conditions: HEK293 wild type, cAMP HTRF counter-screen, active compounds read high; series mostly up to 92.4 µM; cAMP activity change: at the top concentration
Text: U.S. Tox21 Program National Center for Advancing Translational Sciences [NCATS] NIH Chemical Genomics Center [NCGC] U.S. Environmental Protection Agency [EPA] National Institutes of Environmental Health Sciences [NIEHS] National Toxicology Program [NTP] U.S. Food and Drug Administration [FDA] Tox21 Assay Overview: TSHR is the receptor for thyrotropin (thyroid stimulating hormone or TSH), a member of the glycoprotein hormone family. TSH is released by the anterior pituitary gland and is the main regulator of thyroid gland growth and development. Upon binding circulating thyrotropin, a G-protein signal cascade activates adenylyl cyclase and […] cAMP concentration is increased. cAMP is a key second messenger involved extensively in cellular signal transduction pathways associated with the majority of G-protein coupled receptors (GPCRs). The activation of these GPCRs by neurotransmitters, lipids, nucleotides, peptides and hormones results in the activation or the inhibition of plasma membrane-bound adenylate cyclase through heterotrimeric G-proteins. A cell-based TSHR-Hek293 assay can be used to identify TSHR agonists. To eliminate the false positive compounds identified from screening a cell-based TSHR-Hek293 cell line, cAMP assay in a wild type Hek293 cells was used as a counter screening.
Tox21 Assay Protocol Summary: Hek293 cells (wild type) were dispensed at 800 cells/4 uL/well in 1536-well white plates using a Multidrop dispenser. After the assay plates were incubated at a 37 C/5% CO2 incubator for 18 hrs, 23 nL of compounds dissolved in DMSO, positive controls or DMSO only was transferred to the assay plate by a pin tool, followed by 1 ul medium containing Ro20-1724. After 30 min of incubation at room temperature, 2.5 ul/well of cAMP-d2 and 2.5 ul/well of anti-cAMP-cryptate were added respectively into the assay plates using a Flying Reagent Dispenser. The plates were incubated at room temperature for 1 hr. The fluorescence intensity in the plates was measured using an Envision plate reader. Each test compound was measured at 15 concentrations and in triplicates.
% is scaled to controls: 0 for no effect and ±100 for the full control effect.

Compound | outcome | cAMP activity change
Cc1ccc(N)cc1 | inactive | –
CC(=O)C1CCOC1=O (stereo not given) | inactive | –
COc1nc(NC(C)C)nc(NC(C)C)n1 | inactive | –
Cc1cccc(N)c1C | inactive | –
CC(C)(C)C(=O)CCl | inactive | –
CNC(=O)O/N=C/C(C)(C)S(C)=O (stereo not given) | inactive | –
CNC(=O)O/N=C/C(C)(C)SC | inactive | –
CCCCC(CC)C(=O)Cl (stereo not given) | inactive | –
CNCC(O)c1ccc(O)cc1 (stereo not given) | inactive | –
CC(C)c1cccc(C(C)C)c1O | inactive | –
O=[N+]([O-])c1ccc(Cl)c(Cl)c1 | inactive | –
Nc1ccc([As](=O)(O)O)cc1 | inactive | –
ClCCOCCCl | inactive | –
Cl/C=C/Cl | inactive | –
O=[N+]([O-])c1cc([As](=O)(O)O)ccc1O | inactive | –
O=C(O)COc1ccccc1 | inactive | –
Nc1ncc([N+](=O)[O-])s1 | inactive | –
Nc1cc(Cl)cc(Cl)c1 | inactive | –
CN(C)C(=O)Nc1cccc(C(F)(F)F)c1 | inactive | –
OC[C@@H](O)[C@H]1O[C@@H]2O[C@H](C(Cl)(Cl)Cl)O[C@@H]2[C@H]1O | inactive | –

Compound | outcome | cAMP activity change
CSc1nnc(C(C)(C)C)c(=O)n1N | inactive | –
Clc1cnc(Oc2ccc(Oc3ncc(Cl)cc3Cl)cc2)c(Cl)c1 | – | 1.44% [at 42.5 µM] (inactive)
Cc1ccc(O)c(C)c1 | inactive | –
CC(=O)/C=C/c1ccccc1 | inactive | –
CN(C)C(=O)Cl | inactive | –
Cc1cc(O)ccc1Cl | inactive | –
CNC(=O)Oc1cccc2ccccc12 | inactive | –
N#Cc1ccccn1 | inactive | –
O=C(O)CCCc1ccc(N(CCCl)CCCl)cc1 | inactive | –
CCOc1ccc(N)cc1 | inactive | –
C/C=C/c1ccc2c(c1)OCO2 | inactive | –
Oc1c(Br)cc(Br)cc1Br | inactive | –
N#CN=C(N)N | inactive | –
O=P1(NCCCl)OCCCN1CCCl (stereo not given) | inactive | –
OCC(O)CCl (stereo not given) | inactive | –
C=CC#N | inactive | –
C=C(C)C(=O)OCC(CC)CCCC (stereo not given) | inactive | –
Nc1cccc(Cl)c1 | inactive | –
COC(C)(C)CCCC(C)C/C=C/C(C)=C/C(=O)OC(C)C (stereo not given) | inactive | –
CCNc1nc(Cl)nc(NC(C)C)n1 | inactive | –
